Results filed as inconclusive are left out. Calls of active or inactive are those of the source. Calls come from the whole dose curve; as a rule, active = well fitted cell-killing curve with a large enough effect in the repeat runs; inconclusive = weak or mixed curves, or effect the other way; inactive = flat fitted curve, though single readings scatter.
Test: qHTS assay to identify small molecule agonists of the sonic hedgehog signaling (Shh) pathway - cell viability counter screen (AID 1259366); note: nearly all actives have a fitted effect of over 50% in size
Settings: NIH/3T3 Gli1-Luc viability, CellTiter-Fluor, 24 h; series mostly up to 92.4 µM; viability change, negative = cytotoxic: at the top concentration
Excerpt: National Center for Advancing Translational Sciences [NCATS]
NIH Chemical Genomics Center [NCGC]
U.S. Environmental Protection Agency [EPA]
National Institutes of Environmental Health Sciences [NIEHS]
National Toxicology Program [NTP]
U.S. Food and Drug Administration [FDA]
The sonic hedgehog (Shh) pathway is essential for normal embryonic development. Dysregulation of the Shh pathway can cause severe developmental defects in organs. Therefore chemicals that interfere with the pathway are potential developmental toxicants. A cell line designated 3T3Gli1-Luc (DMB/OARSA/CFSAN/FDA, Laurel, MD), a NIH/3T3 derived clone containing stably integrated Gli1-Luc reporter is used to detect chemical interference of the Shh pathway, by changes in the expression of the firefly Luc gene under the control of the Gli1 transcriptional response element. This cell line was used to screen Tox21 libraries for identifying and prioritizing the potential developmental toxicants that interfere Shh pathway. The cytotoxicity of the compounds was tested in parallel by measuring the cell viability using CellTiter-Fluor assay system (Promega, Madison, WI) in the same wells.
Tox21 Assay Protocol Summary:
3T3 Gli1-Luc cells were dispensed at 2,000 per well in 5uL of culture medium into white solid bottom 1536-well plates (Greiner Bio-One, Monroe, NC) using a Multidrop Combi (Thermo Scientific, Waltham, MA) dispenser. The assay plates were incubated at 37 C and 5% CO2 for 4hr, and then 23nL of compounds dissolved in DMSO and positive control were transferred using a Pintool station (Wako, San Diego, CA). The assay plates were incubated at 37C and 5% CO2 for 24hr. For viability read, after 23hr of compound treatment, 1uL of CellTiter-Fluor reagent (Promega Corporation, Madison, WI) was added to each well of the assay plates using Flying Reagent Dispenser (FRD, Aurora Discovery, San Diego, CA) and incubated the assay plates at 37C for 1hr. The fluorescence signal was quantified using a ViewLux plate reader (Perkin Elmer, Shelton, CT).
% is set by controls: 0 for no effect and ±100 for the full control effect; potency is the fitted concentration of half-maximal effect.

Row | SMILES | viability change, negative = cytotoxic | Potency
1 | O=C(O)c1cccc(Oc2ccccc2)c1 | 11.3% (inactive) | 
2 | O=C1OC[C@H](Cc2cccc(O)c2)[C@H]1Cc1cccc(O)c1 | 0.0146% [at 42.5 µM] (inactive) | 
3 | COC(=O)Nc1nc2ccc(C(=O)C3CC3)cc2[nH]1 | 0.508% [at 42.5 µM] (inactive) | 
4 | O=C(O)CCS | -0.213% (inactive) | 
5 | NC(=O)CCCCC(N)=O | -0.444% (inactive) | 
6 | COC(C)(C)OC | -10.3% (inactive) | 
7 | BrC(Br)C(Br)Br | 0.694% (inactive) | 
8 | Cc1cn([C@H]2C[C@H](F)[C@@H](CO)O2)c(=O)[nH]c1=O | 8.21% [at 42.5 µM] (inactive) | 
9 | CN1CCCN(C(c2ccccc2)c2ccc(Cl)cc2)CC1 (stereo not given) |  | 15 µM (active)
10 | CCCCCCCCCCCCCCCCCC(=O)OCC(CC)CCCC (stereo not given) | 3.23% (inactive) | 
11 | Cc1ccc(NC(=O)N(C)C)cc1NC(=O)N(C)C | 1.65% (inactive) | 
12 | CC1=CC[C@@]23C[C@@H]1C(C)(C)[C@@H]2CC[C@H]3C | -9.02% (inactive) | 
13 | CC(=O)OCC(C)C | 0.484% (inactive) | 
14 | C=CC(=O)O | -0.128% [at 42.5 µM] (inactive) | 
15 | CCOC(=O)c1c(N)sc2c1CCN(Cc1ccccc1)C2 | 12.3% [at 42.5 µM] (inactive) | 
16 | CCC(C)(C)C(=O)O | -0.547% (inactive) | 
17 | COc1ccc(C(=O)NCc2ccc(OCCN(C)C)cc2)cc1OC | 3.71% [at 42.5 µM] (inactive) | 
18 | CCSC(=O)N(CC)CC | -3.26% (inactive) | 
19 | CCCCCCCCCCCCCOS(=O)(=O)O | 2.04% (inactive) | 
20 | CC(=O)c1ccc[nH]1 | -5.56% (inactive) | 

Row | SMILES | viability change, negative = cytotoxic | Potency
21 | CCCCCCC(O)CCCCCCCCCCC(=O)OC (stereo not given) | -0.216% (inactive) | 
22 | Cc1c[nH]c2ccccc12 | 0.353% [at 42.5 µM] (inactive) | 
23 | Cc1cc(CCC(=O)OCCOCCOCCOC(=O)CCc2cc(C)c(O)c(C(C)(C)C)c2)cc(C(C)(C)C)c1O | -0.981% (inactive) | 
24 | COC1CCC=CO1 (stereo not given) | 1.13% (inactive) | 
25 | CC(C)c1ccc(C#N)cc1 | -0.642% (inactive) | 
26 | O=C(/C=C/c1ccc([N+](=O)[O-])cc1)c1ccccc1 | 3.24% (inactive) | 
27 | CCN(Cc1cccc(S(=O)(=O)O)c1)c1ccc(C(=C2C=CC(=[N+](CC)Cc3cccc(S(=O)(=O)O)c3)C=C2)c2ccccc2S(=O)(=O)[O-])cc1 |  | 27.4 µM (active)
28 | O=C(O)c1cc(Cl)cc(Cl)c1O | 0.979% (inactive) | 
29 | O=C(O)CCC(=O)c1ccc(-c2ccccc2)cc1 | 1.47% [at 42.5 µM] (inactive) | 
30 | CC1C(C)(C)C2=C(C(=O)CCC2)C1(C)C (stereo not given) | -0.159% (inactive) | 
31 | CCN(CC)C(=O)N1CCN(C)CC1 | 3.9% [at 42.5 µM] (inactive) | 
32 | CC(C)(O)CCc1ccccc1 | -0.507% (inactive) | 
33 | CC(C)(C(=O)c1cccnc1)c1cccnc1 | 0.531% [at 42.5 µM] (inactive) | 
34 | OCC(CO)n1cnc(-c2ccc(F)cc2)c1-c1ccnc(Oc2ccccc2)n1 | -16.9% (inactive) | 
35 | COC(CC(C)CCCC(C)(C)O)OC (stereo not given) | 0.985% (inactive) | 
36 | CCCCCCCC/C=C/C(=O)O | -1.14% [at 42.5 µM] (inactive) | 
37 | CC(=O)C(C)=O | 9.85% (inactive) | 
38 | C=CC(=O)NC(C)C | 0.301% (inactive) | 
39 | CC(C)CC(O)CC(C)C | -0.194% (inactive) | 
40 | NC(=O)c1ccccc1[N+](=O)[O-] | 0.573% (inactive) | 
